Results on 18 molecules are retold here after PubChem BioAssay AID743441 (Broad Institute, 2014).

Molecules are shown by their SMILES. Potency and affinity values are given separately. Calls of active or inactive are those of the source.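 The calls were made as follows: active = cell toxicity seen as a signal drop, with half-maximal potency at most twice the top valid dose; inconclusive = flat curve with a partial drop, or a poor fit; inactive = the rest, including rises in signal.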

The nature of the experiment: HEK293T cell cytotoxicity, dose response, cytotoxicity control, CellTiter-Glo luminescence, cherry-picked samples, set 4 (AID 743441). Particulars: HEK293T viability, ATP luminescence CellTiter-Glo, 72 h; series mostly up to 26 µM.
For the molecule `Cc1noc(C)c1NC(=O)Nc1ccc2c(c1)C(=O)N([C@H](C)CO)C[C@@H](C)[C@@H](CN(C)C(=O)Nc1ccc3c(c1)OCO3)OCCCC[C@@H](C)O2`, the call was inactive.
Under `CC[C@H]1OC(=O)[C@H](C)[C@@H](O[C@H]2C[C@@](C)(OC)[C@@H](O)[C@H](C)O2)[C@H](C)[C@@H](O[C@@H]2O[C@H](C)C[C@H](N(C)C)[C@H]2O)[C@](C)(O)C[C@@H](C)[C@@H]2N[C@@H](COCCOC)O[C@H]([C@H]2C)[C@]1(C)O` stands “inactive”; under `Cc1ccc(C)c(NC(=O)CSc2nc3nc(-c4cccs4)cc(C(F)(F)F)c3c(=O)[nH]2)c1`, “inactive”.
In the case of `Cc1[nH]c(=S)sc1Cc1ccc(Cl)c(Cl)c1`, the molecule was classed as inactive.
Under `C[C@@H]1CCCCO[C@H](CN(C)CC2CC2)[C@H](C)CN([C@@H](C)CO)C(=O)c2cc(NC(=O)Nc3cccc4ccccc34)ccc2O1` stands “inactive”.
In the case of `COC(=O)c1c(NC(=O)CCC(=O)O)sc(Cc2ccccc2)c1C` it was “inactive”; in that of `COc1cccc(C(=O)Nc2cc(C)nn2-c2ccccc2)c1OC`, “inactive”; in that of `O=C(O)c1cc([N+](=O)[O-])ccc1NCc1ccccc1`, “inactive”.
Under `CSc1nc(N)nc(SC2C=CCCC2)c1C#N` (stereo not drawn) stands “inactive”.
Regarding `COc1ccc2[nH]c3c(=O)n(CCCCC(=O)NCCC(C)C)c(=S)[nH]c3c2c1`, the molecule was classed as inactive.
In the case of `COc1ccc(Nc2oc(-c3ccco3)nc2S(=O)(=O)c2ccc(F)cc2)cc1` it was “inactive”; in that of `CC(CNc1ccc(Cl)cc1)(CNc1ccc(Cl)cc1)[N+](=O)[O-]`, “inactive”; in that of `COc1ccc(NC(=O)c2ccc(-c3ccc([N+](=O)[O-])cc3)o2)cc1`, “inactive”.
Consider `C[C@@H]1CCCCO[C@H](CN(C)C(=O)CCCN(C)C)[C@H](C)CN([C@@H](C)CO)C(=O)c2cc(NC(=O)Nc3cccc4ccccc34)ccc2O1`, for which the result was inactive.
In the case of `Cc1ccc(S(=O)(=O)N2CC[C@H]3[C@H](CO)Nc4ccc(Br)cc4[C@H]32)cc1` it was “inactive”.
Under `CCOC(=O)c1c(NC(=O)Cc2cccs2)sc(C)c1C` stands “inactive”; under `CC1(Cc2ccccc2C#N)C(=O)Nc2cc(-c3ccccc3Cl)ccc21` (stereo not drawn), “inactive”; under `Cc1cc(C)c(C#N)c(N2CCN(c3ccccc3)CC2)n1`, “inactive”.
